This is part of a sample that, as a whole, favours compounds with a hit. Of some 83,000 tested, about 20% had one in any assay.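 96-well plates, one dose, 48 hours. Percent growth reported; active if below 10.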 Values without a mark were called inactive. Calls of active or inactive are those of the source.
Experiments:
Test in all cases: NCI-60 one-dose screen, 48 h (100 = growth as untreated, 0 = no growth, -100 = all killed)
Conditions in all cases: 10 µM unless noted
SK-MEL-2 melanoma = test system: SK-MEL-2 melanoma
EKVX NSCLC = test system: EKVX NSCLC
SN12C renal = test system: SN12C renal
UO-31 renal = test system: UO-31 renal
TK-10 renal = test system: TK-10 renal
ACHN renal = test system: ACHN renal
CAKI-1 renal = test system: CAKI-1 renal
A498 renal = test system: A498 renal
CCRF-CEM leukemia = test system: CCRF-CEM leukemia
MOLT-4 leukemia = test system: MOLT-4 leukemia
SR leukemia = test system: SR leukemia
RPMI-8226 leukemia = test system: RPMI-8226 leukemia
OVCAR-8 ovarian = test system: OVCAR-8 ovarian
OVCAR-5 ovarian = test system: OVCAR-5 ovarian
OVCAR-4 ovarian = test system: OVCAR-4 ovarian
SK-OV-3 ovarian = test system: SK-OV-3 ovarian
IGROV1 ovarian = test system: IGROV1 ovarian
HS 578T breast = test system: HS 578T breast
NCI/ADR-RES ovarian = test system: NCI/ADR-RES ovarian
OVCAR-3 ovarian = test system: OVCAR-3 ovarian

| SMILES | growth (SK-MEL-2 melanoma) | growth (EKVX NSCLC) [%] | growth (SN12C renal) | growth (UO-31 renal) | growth (TK-10 renal) | growth (ACHN renal) | growth (CAKI-1 renal) | growth (A498 renal) | growth (CCRF-CEM leukemia) | growth (MOLT-4 leukemia) | growth (SR leukemia) | growth (RPMI-8226 leukemia) | growth (OVCAR-8 ovarian) | growth (OVCAR-5 ovarian) | growth (OVCAR-4 ovarian) | growth (SK-OV-3 ovarian) | growth (IGROV1 ovarian) | growth (HS 578T breast) | growth (NCI/ADR-RES ovarian) | growth (OVCAR-3 ovarian) |
| --- | --- | --- | --- | --- | --- | --- | --- | --- | --- | --- | --- | --- | --- | --- | --- | --- | --- | --- | --- | --- |
| Nc1ncnc2c1N=C(c1ccc3c(c1)OCO3)CC(c1cccc(Nc3ccnc4cc(C(F)(F)F)ccc34)c1)N2 (stereo not drawn) | 88% | 89.5 | 75.5% | 76.9% | 99% | 98.3% | 78.4% | 74.5% | 64.8% | 93.5% | 23.3% | 5.05% (active) | 67.7% | 108% | 89.2% | 80.2% | 84.2% | 85.8% | 88.3% | – |
| CC(=O)OC(c1ccccc1)C1CCOC1=O (stereo not drawn) | 96.5% | 78.8 | 102% | -82.3% (active) | 92.4% | 96.5% | 75.2% | 98.7% | 109% | 82.8% | 122% | 111% | 104% | 86.8% | 88.3% | 106% | 102% | 111% | 97% | – |
| CCOC(=O)c1c(C)nc2ccccc2c1/C=C/c1cccs1 | 63.6% | 67.6 | 78.4% | 63.6% | 90.2% | 76.5% | 63% | 84.5% | 76.4% | 49.4% | 68.6% | 50.7% | 74.8% | 87.8% | 40.4% | 75.9% | 72.1% | – | 43.5% | 82.7% |
| O=C(Nc1ncccc1OCc1ccccc1)NC1CCCCCC1 | 91.9% | 88.2 | 78.6% | 85.1% | 94% | 93.4% | 86.7% | 101% | 77.5% | 78.7% | 61.5% | 68.1% | 104% | 95% | 84.6% | 110% | 89.1% | 105% | 89.7% | – |
| CCNc1ccc(-c2nc3ccccc3n3cccc23)cc1 | 87.9% | 71 | 78% | 51.6% | 82.7% | 73.9% | 57% | 62.5% | 68.2% | 71.2% | 76.4% | 85.2% | 80.9% | 71% | 72.7% | 72.4% | 64% | – | 80.6% | 78.7% |
| C#CC#CC#CC#CC#CC#CC#CC#CC[C@@H]1OC[C@@H](COC(=O)O[C@@H](C(=O)O[C@H]2C[C@@]3(O)[C@@H](OC(=O)c4ccccc4)[C@@H]4[C@]5(OC(C)=O)CO[C@@H]5C[C@H](O)[C@@]4(C)C(=O)[C@H](OC(C)=O)C(=C2C)C3(C)C)[C@@H](NC(=O)c2ccccc2)c2ccccc2)O1 | 105% | 35.2 | 21.4% | 35.2% | 123% | 26.5% | 81.3% | 52.9% | 6.05% (active) | 9.3% (active) | 3.63% (active) | 5.29% (active) | 94.7% | 5.15% (active) | 83.9% | 98.6% | 19.3% | 94.1% | 62.5% | – |
| Fc1cccc(-c2ccc3c(c2)C2(CCNCC2)CN3)c1 | 102% | 96.6 | 94.9% | 88.2% | 114% | 100% | 96.1% | 102% | 119% | 91.7% | 110% | 95.7% | 108% | 103% | 92% | 112% | 97.4% | – | 95.5% | 102% |
| CN1CCN(C(=O)C(C)(C)c2ccc(C(=O)Nc3cn4cc(-c5ccncc5)ccc4n3)cc2)CC1 | -26.7% (active) | 17.9 | 15.6% | -23.7% (active) | 0.354% (active) | 2.6% (active) | -5.37% (active) | -63.2% (active) | 16% | 11.3% | 11.8% | 10.7% | 14.6% | 18.3% | 2.83% (active) | 9.33% (active) | 6.72% (active) | -6.52% (active) | 21.1% | – |
| COc1ccccc1C(=O)Nc1cccc(NC(=O)c2ccoc2C)c1 | 10.3% | 71 | 43.3% | 49.6% | 44.7% | 52.1% | 40.6% | 47.1% | 10.9% | 25% | 15.5% | 20.7% | 40.4% | 85.3% | 77.7% | 66.1% | 41.6% | 40.2% | 9.85% (active) | – |
| Cc1cccc(Oc2ccc(Nc3ncnc4ccc(NC(=O)CN5CCN(C)CC5)cc34)cc2Cl)c1 | -70.7% (active) | 25.1 | 46.4% | 22.2% | 18.8% | -7.41% (active) | 12.9% | 5.9% (active) | 4.6% (active) | 3.77% (active) | 4.43% (active) | -27.9% (active) | 13.2% | 68.2% | -13.5% (active) | 6.73% (active) | -21.9% (active) | -2.13% (active) | 46.9% | – |
| CCN(CC)CCN1C(=O)c2c(c(C)c3c(oc4ccc(OC)cc43)c2C)C1=O | 115% | 101 | 92.6% | 17.5% | 94.3% | 9.28% (active) | 95.8% | 90.8% | 90.2% | 96.2% | 110% | 92.5% | 79.9% | 88.9% | 103% | 111% | 87.2% | 101% | 82.6% | – |
| C[C@]1(O)CC(=O)[C@]2(O)C3=C(C=C[C@]2(O)C1)C(=O)c1c(O)cccc1C3=O | 89.7% | 73.8 | 3.18% (active) | -96.6% (active) | -82.8% (active) | -100% (active) | -59.8% (active) | 117% | 0.446% (active) | -12.8% (active) | 10.5% | -0.202% (active) | -12.6% (active) | 38.8% | -97.9% (active) | 98.8% | – | 71.8% | – | -32.8% (active) |
| C=C(C)[C@@H]1CC[C@]2(COC(C)=O)CC[C@]3(C)[C@H](CC[C@@H]4[C@@]5(C)CCCN(C(C)=O)C(C)(C)[C@@H]5CC[C@]43C)[C@@H]12 | 61.3% | 90 | 67.5% | 77% | 90.3% | 27.9% | 24.3% | 108% | 59.9% | -9.89% (active) | -35.6% (active) | -6.5% (active) | 48.6% | 59.2% | 50.7% | 111% | 57.6% | 73.3% | 66.9% | – |
| C=CC(=O)Nc1ccc(Nc2nccc(-c3ccc(N4CCCC4)c(C#N)c3)n2)cc1 | -0.218% (active) | 66.6 | 41.4% | 21% | 26.1% | 19.6% | 18.7% | -36.9% (active) | 16.7% | -8.84% (active) | -3.35% (active) | -10.3% (active) | 65.9% | 73.4% | 47.3% | 8.26% (active) | 35.9% | -5% (active) | 57.2% | – |
| N#C/C(=C\c1cn(Cc2ccccc2)c2ccccc12)C(=O)Nc1ncc(Cc2ccccc2Cl)s1 | 35.9% | 28.7 | 18.1% | -34.3% (active) | 6.29% (active) | -58.4% (active) | -11.4% (active) | -13.3% (active) | 37% | 61% | 8.65% (active) | 67.6% | 6.09% (active) | -2.57% (active) | -74.6% (active) | 9.54% (active) | 9.54% (active) | – | 15% | -19.1% (active) |
| NS(=O)(=O)c1ccc(-c2cc(-c3nnc(SCC(=O)Nc4ccc(C(=O)/C=C/c5ccc(Cl)cc5)cc4)n3-c3ccccc3)c3ccccc3n2)cc1 | 105% | 96.2 | 94.9% | 84% | 96.4% | 106% | 77.1% | 49.9% | 90.3% | 68.5% | 71.3% | 10.7% | 89.9% | 93.1% | 105% | 103% | 99.2% | 84.3% | 103% | – |

From PubChem BioAssay (NCI)
